Several values for one entry are separate records, joined by “and”; a condition that tells them apart may be missing. Identical values can stand only once. Out of some 340,000 compounds screened, about 6,900 (2%) were called active. Cut-off read from the data, not from the text of the source: active = inhibition above about 30%; inactive = below that, where a call was filed. This excerpt belongs to a sample that is enriched for actives. Some structures have more than one record in an assay (separate samples or runs), and their calls can disagree.

D(2) dopamine receptor (Homo sapiens), sequence (P14416 whole entry, looked up): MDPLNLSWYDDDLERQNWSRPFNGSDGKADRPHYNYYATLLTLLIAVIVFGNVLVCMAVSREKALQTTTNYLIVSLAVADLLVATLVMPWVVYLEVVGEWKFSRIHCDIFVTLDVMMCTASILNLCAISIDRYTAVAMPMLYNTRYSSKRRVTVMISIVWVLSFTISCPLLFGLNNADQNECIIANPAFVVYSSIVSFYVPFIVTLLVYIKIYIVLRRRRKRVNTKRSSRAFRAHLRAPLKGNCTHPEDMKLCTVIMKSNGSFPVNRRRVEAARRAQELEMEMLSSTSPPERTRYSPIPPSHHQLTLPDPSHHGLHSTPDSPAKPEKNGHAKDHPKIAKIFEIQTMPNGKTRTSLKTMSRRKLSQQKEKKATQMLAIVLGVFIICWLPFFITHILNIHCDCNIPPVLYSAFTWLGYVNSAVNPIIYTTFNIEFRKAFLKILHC

The target of this assay is D(2) dopamine receptor (Homo sapiens) (UniProt P14416). The assay is described as follows: HTS Assay for Allosteric Antagonists of the Human D2 Dopamine Receptor: Primary Screen for Antagonists. Note: 0% is about no effect. As to conditions: HEK293 TREx D2 cells, calcium flux, dopamine EC80; at 10 µM; stronger effect = higher value. An outline of the steps:
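Read-out: kinetic calcium fluorescence (1 cycle/s) in inducible HEK293 T-REx D2 cells after an EC80 dopamine addition that followed 180 s compound preincubation. Loss of the dopamine response indicates antagonism.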
In general terms: A change in cytosolic calcium serves as a functional read-out for many receptors and channels.
Turning to `COc1ccc(CN2CCN(C(=O)c3cc(C4CC4)nn3-c3ccccc3)CC2)cc1F`, the inhibition (usually the drop in the measured response relative to a control, in per cent) is -4.93% (inactive).

With `Cc1cc(C(=O)Nc2ccc(C)c(S(=O)(=O)N3CCOCC3)c2)c2ccccc2n1`, the inhibition was 3.28% (inactive).

As to `CCc1ccc(N2CC(C(=O)N3CCCCCC3)CC2=O)cc1` (centres undefined), the inhibition is -11.6% (inactive).

In the case of `O=CN1CCN(C(=O)c2ccc(Br)o2)CC1`, the inhibition is -1.93% (inactive).

For the molecule `Fc1ccc(NC(=S)N2CCc3[nH]c4ccccc4c3C2)cc1`, the inhibition is -0.813% (inactive).

In the case of `O=C(CSc1nnc(Nc2ccccc2F)s1)NC1CCCC1`, the inhibition is 12.9% (inactive).

`COC(=O)[C@H]1[C@H]2C[C@H]3c4[nH]c5ccccc5c4CCN3C[C@@H]2CC[C@@H]1O`: the inhibition was -5.26% (inactive) and 43.4% (active).

For the molecule `CCC(C)N(C(=O)Cn1nc(C)c([N+](=O)[O-])c1C)C1CCS(=O)(=O)C1` (centres undefined), the inhibition was 15.9% (inactive).

Turning to `O=C(COC(=O)CCCSc1nc2ccccc2[nH]1)Nc1ccc(Oc2ccccc2)cc1`, the inhibition is 38.2% (active).

Regarding `COc1ccccc1N1CC(O)=C(c2nc3ccccc3s2)C1=N`, the inhibition was 16.1% (inactive).

For the molecule `CC(Oc1ccc(Br)cc1)C(=O)NC1CCCCCC1` (centres undefined), the inhibition was -1.39% (inactive).

As for `Cc1cc(NC(=O)Nc2ccc(Cl)cc2)n(-c2ccccc2)n1`, the inhibition is 40.6% (active).

With `COC(=O)c1ccc(CN(c2ccccc2OC)S(=O)(=O)c2cccs2)o1`, the inhibition is 36% (active).

For the molecule `OCC[C@H]1C[C@@H](O)[C@H](O)[C@]2(OCCCc3ccccc32)O1`, the inhibition was 5.04% (inactive).

For the molecule `CC(=O)Nc1ccc(NC(=O)C(C)OC(=O)C2CC(=O)N(CCc3ccccc3)C2)cc1` (centres undefined), the inhibition is -0.386% (inactive).

For the molecule `OCCC#Cc1ccc(CN2CCN(Cc3ccsc3)C(CCO)C2)cc1` (centres undefined), the inhibition is 6.27% (inactive).

As to `O=C(OCc1cc(=O)n2ccsc2n1)C1(c2ccc(Cl)cc2)CC1`, the inhibition was 29.3% (inactive).

Take `O=C(c1ccccc1)c1ccc2nc(N3CCCCC3)c3nncn3c2c1`: the inhibition was -2.11% (inactive).

As for `O=C(NC1CCN(Cc2ccccc2)CC1)c1c(F)cccc1F`, the inhibition was 24.1% (inactive).

In the case of `O=C(COC(=O)c1ncc(Cl)c(Cl)c1Cl)NCc1ccccc1`, the inhibition was 6.01% (inactive).

On to `CC(C)CCN1CCN=C1N(C)C`, for which the inhibition was 8.98% (inactive).

With `CCOc1ccc(NC(=O)CN(C)C(=O)CCSc2ccc(F)cc2)cc1OCC`, the inhibition was -8.24% (inactive).

Turning to `COc1ccc(CCNC(=O)COc2ccc3c(c2)OCO3)cc1`, the inhibition was -6.03% (inactive).

As to `Cc1ccc(S(=O)(=O)CCC(=O)OCC(=O)NCCc2ccc(S(N)(=O)=O)cc2)cc1`, the inhibition is -1.28% (inactive).

Turning to `CC(OC(=O)Cc1ccc(F)cc1)C(=O)N1CCc2ccccc21` (centres undefined), the inhibition is -8.93% (inactive).

In the case of `NC(=O)c1ccc(NC(=O)COC(=O)c2ccc([N+](=O)[O-])cc2)cc1`, the inhibition was -23.5% (inactive).

`COc1ccc(-c2sc3ccc(OC)cc3c2C#Cc2ccccn2)cc1`: the inhibition is -2.01% (inactive).

As for `Nc1c(NCCc2ccccc2)c2ccccc2oc1=O`, the inhibition is -22.5% (inactive).

With `CCCNC(=O)NC(=O)COC(=O)CC(NC(N)=O)c1ccc(Cl)cc1` (centres undefined), the inhibition was -5.2% (inactive).

Regarding `COc1ccc(C)cc1S(=O)(=O)Nc1cc2c3c(c1)CCC(=O)N3CCC2`, the inhibition was 6.3% (inactive).

Consider `COCCn1c(C)cc(C(=O)CSc2nnc(C3CC3)n2C2CC2)c1C`, for which the inhibition was -24.6% (inactive).

For the molecule `Cc1cccc(-c2oc3ccc(-c4ccc5c(c4)OCO5)cc3c2C#Cc2cncn2C)c1`, the inhibition was 11.3% (inactive).

In the case of `OCC1(Cc2ccccc2)CCN(Cc2cc3ccccc3o2)CC1`, the inhibition is 94.6% (active).

For `O=C(CSc1nc2ccccc2[nH]1)N/N=C/C=C\c1ccccc1[N+](=O)[O-]`, the inhibition is -1.1% (inactive).

As for `Cn1c(=O)[nH]c(=O)c2c1nc(N(CCO)Cc1ccccc1)n2Cc1ccccc1Cl`, the inhibition was 73.5% (active).

As for `Cn1c(-c2ccc(C(F)(F)F)cc2)cc2onc(-c3ccccc3)c2c1=O`, the inhibition is 8.4% (inactive).

Regarding `CC(=O)Nc1ccc(SC[C@H](Cc2ccccc2)N2CC[C@@H](C)CCC2=O)cc1`, the inhibition was 6.05% (inactive).

For `Cc1sc2nc(CSCC(=O)Nc3c(Cl)cccc3Cl)[nH]c(=O)c2c1C`, the inhibition was 43.2% (active).

For the molecule `CCc1ccccc1OCC(=O)Nc1ccc(C)c(S(=O)(=O)N2CCCCCC2)c1`, the inhibition is -4.67% (inactive).

On to `Cc1cccc(NC(=O)CN2CCN(CC(=O)NCC3(N4CCCCC4)CCCCC3)CC2)c1C`, for which the inhibition is 6.75% (inactive).

As for `Cc1ccc(S(=O)(=O)NCCC(=O)NCc2ccc(Cl)cc2)cc1C`, the inhibition was -19% (inactive).

As to `CCN(CC)c1ccc(NC(=O)CN2CCN(c3ccccn3)CC2)cc1`, the inhibition is 5.78% (inactive).

In the case of `CCS(=O)(=O)N1CCC(C(=O)N2CCN(c3ccccc3)CC2)CC1`, the inhibition was -2.98% (inactive).

Turning to `O=C(O)Cc1sc(-c2ccc(C(=O)O)cc2)nc1-c1ccccc1`, the inhibition was 32.7% (active).

For the molecule `Cc1cccc(OCC(O)CN2CCN(S(=O)(=O)c3ccc(C)cc3C)CC2)c1` (centres undefined), the inhibition was -1.31% (inactive).

Consider `CN(c1ccccc1)S(=O)(=O)c1cccc(NC(=O)Cc2ccc(Cl)cc2)c1`, for which the inhibition was -11.8% (inactive).

Take `Cc1ccc(CN2CCN(/N=C/c3cccnc3)CC2)c(C)c1`: the inhibition was -10.4% (inactive).

Turning to `COc1ccc([C@H]2CC(=O)C=C(/C=C/c3ccccc3)C2)cc1`, the inhibition is 11.1% (inactive).

In the case of `CSc1ccc(CCNC(=O)CS(=O)(=O)Cc2nc(-c3ccccc3F)oc2C)cc1`, the inhibition is -16.4% (inactive).

As to `O=C(CCc1c[nH]c2ccccc12)NCCOc1ccccc1`, the inhibition is 12.3% (inactive).

Consider `CC1(C)OC(=O)N2CCc3ccccc3C21C` (centres undefined), for which the inhibition is 40.5% (active).

In the case of `S=C(NCc1ccco1)NCc1ccccc1Cl`, the inhibition was -9.44% (inactive).

On to `Cc1cccc(-n2c(Cc3cc(=O)[nH]c(=O)[nH]3)nnc2SCC(=O)Nc2cccc(C(F)(F)F)c2)c1`, for which the inhibition was 36.6% (active).

As for `N#Cc1ccc(OCC(=O)NC(=O)NC2CCS(=O)(=O)C2)cc1` (centres undefined), the inhibition is 39.2% (active).

For the molecule `S=C(Nc1ccc(Br)cc1)NC1CCN(Cc2ccccc2)CC1`, the inhibition is 109% (active).

Consider `O=C(CSc1ccccc1)Nc1cccc(S(=O)(=O)N2CCCCC2)c1`, for which the inhibition is 0.706% (inactive).

For the molecule `CCN1CCCC1CNC(=O)c1cc2c(=O)n(C)c3ccccc3c2n1C` (centres undefined), the inhibition is -1.94% (inactive).

`Cc1ccc(S(=O)(=O)Nc2nc(CN3CCOCC3)nc3sc(C)c(C)c23)cc1`: the inhibition was -2.97% (inactive).

As for `CSCCC(NC(=O)c1ccccc1)C(=O)N1CCCCCCC1` (centres undefined), the inhibition is -18.4% (inactive).

These data come from PubChem BioAssay AID485344 (National Center for Advancing Translational Sciences (NCATS), 2010).
